Drawing on PubChem BioAssay (Tox21), this text covers max response and Potency for 14 compounds.

“And” between values parts separate entries of the source, which are not always exact repeats. Equal values may be shown once. Results filed as inconclusive are left out. Where a structure was tested more than once in an assay, its records may differ in their call. Values without a mark were called inactive. The source made the active and inactive calls. Calls come from the whole dose curve; as a rule, active = well fitted cell-killing curve with a large enough effect in the repeat runs; inconclusive = weak or mixed curves, or effect the other way; inactive = flat fitted curve, though single readings scatter.
% is set by controls: 0 for no effect and ±100 for the full control effect; potency is the fitted concentration of half-maximal effect.

The assay can be described thus: qHTS RealTime-Glo MT Cell Viability Assay in HEK293 cells - 40 hour (AID 1224874). Note: nearly all actives have a fitted effect of over 50% in size. Conditions: RealTime-Glo luminescence; max response: hits give low values. The essentials:
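600 cells/well were plated with the nonlytic NanoLuc/prosubstrate reagent, pre-incubated 5 h, then given 23 nL of compound in DMSO. Incubation at 37 C for 40 h, with luminescence from viable-cell-reduced substrate read repeatedly from 0 h.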
(In qHTS, concentration-response curves come from the screen itself.)
Turning to `CC1=CCC(C(C)(C)O)CC1` (stereo unspecified), the max response is 3.53% and 0%.
The same measure, in the same setting: the figure for `Nc1ncn([C@@H]2O[C@H](CO)[C@@H](O)[C@H]2O)c(=O)n1` is -27.7% and 4.66%.
The same measure, in the same setting: to `CCOC(=O)C(C#N)=C(c1ccccc1)c1ccccc1` belongs -18.4% and -13.3%; to `CCC(C)(O)CCCC(C)C` (stereo unspecified), 0.571% and 1.24%.
With `CCCCNS(=O)(=O)c1ccccc1`, the Potency was 4.36 µM (active) and the max response was -5.06%.
Regarding `CC(C)CC(C)(O)C#CC(C)(O)CC(C)C` (stereo unspecified), the max response is -20.8% and -13.4%.
In the case of `c1ccc2c(c1)c1cccc3ccc4cccc2c4c31`, the Potency is 19.5 µM (active) and the max response is -16.2%.
As to `O=C(/C=C/c1ccccc1)OCc1ccccc1`, the max response is 1.15% and -0.532%.
On the same count and under the same terms, to `CC(C)(C)NC(=O)[C@H]1CC[C@H]2[C@@H]3CC[C@H]4NC(=O)C=C[C@]4(C)[C@H]3CC[C@]12C` belongs -25.2% and -19.5%.
The same measure, in the same setting: to `CCCc1c(OCCCCc2nn[nH]n2)ccc(C(C)=O)c1O` belongs 0.608% and 1.1%; to `CCCCCCCCCCCO`, -2.32% and 0.908%; to `COc1ccc(OC)c(C(O)CNC(=O)CN)c1` (stereo unspecified), 2.49% and 0.0352%.
Take `COC(=O)Nc1nc2ccc(S(=O)c3ccccc3)cc2[nH]1` (stereo unspecified): the Potency was 0.756 µM (active).
On to `Cc1ncc[nH]1`, for which the max response was 3.53% and 2.93%.
